Assay outcomes deposited in PubChem by Sanford-Burnham Center for Chemical Genomics.
A selection: hits, their analogues and other compounds. The true share with any hit is near 31%.
CYP2C9 inhib – blockers of cytochrome P450 2C9 activity – biochemical, luminescence, ADME assay, primary screen | 20% of 96,000 active | P11712 | CYP2C9 Supersomes, luciferin-H conversion | inhibition, % at 5 µM;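 active = blocking of liver enzyme CYP2C9 beyond about 50% at 5 µM, limit read from the data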
Target sequence (P11712 whole entry, looked up): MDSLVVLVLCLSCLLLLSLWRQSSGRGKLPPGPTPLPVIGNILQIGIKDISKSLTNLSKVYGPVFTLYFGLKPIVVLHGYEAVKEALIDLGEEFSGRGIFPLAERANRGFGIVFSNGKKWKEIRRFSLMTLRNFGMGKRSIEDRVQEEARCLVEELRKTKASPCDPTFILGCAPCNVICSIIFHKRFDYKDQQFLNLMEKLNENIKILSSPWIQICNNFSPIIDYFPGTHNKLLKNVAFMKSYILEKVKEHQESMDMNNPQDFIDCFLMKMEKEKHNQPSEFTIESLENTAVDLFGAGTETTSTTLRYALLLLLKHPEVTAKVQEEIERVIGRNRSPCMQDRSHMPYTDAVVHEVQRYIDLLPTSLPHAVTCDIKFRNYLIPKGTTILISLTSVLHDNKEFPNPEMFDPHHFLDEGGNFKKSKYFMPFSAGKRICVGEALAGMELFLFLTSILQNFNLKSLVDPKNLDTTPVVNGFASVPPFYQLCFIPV
CYP2C19 inhib – blockers of cytochrome P450 2C19 activity – biochemical, luminescence, ADME assay, primary screen. P33261. CYP2C19 Supersomes, luciferin-H EGE luminescence, 30 min. inhibition, % at 5 µM. 21% of 96,000 active. AID 778, 2007;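 active = CYP2C19 inhibition above a set limit at 5 µM in the primary screen, cut at about 50% in these data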
CYP2C19 act – human CYP2C19 activators, primary screen, biochemical, luminescence | 96,000 tested, under 10 active | Cytochrome P450 2C19 (Homo sapiens), P33261 | recombinant CYP2C19, luciferin-H EGE luminescence; hits give high values; 0 = fully inhibited enzyme, 1 = untreated enzyme | activation factor at 5 µM;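 active = activation factor of at least 2 at 5 µM in the primary screen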
PLAP act – PLAP enzyme activators, biochemical, luminescence, HTS. 1.2% of 96,000 active. AID 696, 2007. activation fold at 20 µM. purified PLAP enzyme, luminescent substrate read-out; hits give high values. Alkaline phosphatase, placental type (Homo sapiens), P05187; in the data active = activation fold above about 2
CYP2C9 act – human CYP2C9 activators, primary screen, biochemical, luminescence; 1.4% of 96,000 active; activation factor at 5 µM; recombinant CYP2C9, luciferin-H conversion; hits give high values; factor 1 = untreated enzyme, 0 = blocked; Cytochrome P450 2C9 (Homo sapiens), P11712;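 active = activation factor of 2 or more for CYP2C9 at a 5 µM dose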
Large screens that a line does not name were inactive.

Cc1c(C(=O)Nc2ccc(N3CCOCC3)cc2)oc2ccccc12	none
Cc1ccccc1NC(=O)c1ccc(-n2cncn2)nc1	CYP2C9 inhib 85, CYP2C19 inhib 99
COc1ccc(-c2nc(Cn3c(SCc4ccc(C)cc4)nc4ccncc43)c(C)o2)cc1OC	CYP2C9 inhib 52.9, CYP2C19 inhib 53.1
CCOC(=O)c1oc2nc(C(C)C)c3c(c2c1N)CCC3	none
O=S(=O)(c1cc(F)cc(F)c1)N1CCN(c2ncccn2)CC1	CYP2C19 inhib 71.7
Cc1c(C(=O)COC(C)(C)C)[nH]c2ccccc12	CYP2C19 inhib 54.7
CCN(CC)S(=O)(=O)c1cccc(C(=O)Nc2cccnc2)c1	none
O=C(CCCCCn1c(=S)[nH]c2cc3c(cc2c1=O)OCO3)N1CCN(Cc2ccccc2)CC1	CYP2C9 inhib 70
Cc1cn(S(=O)(=O)c2ccc(Br)c3ccccc23)cn1	none
Cc1cc(-c2cccnc2)c(C#N)c(SCc2cccc(F)c2)n1	CYP2C19 inhib 69
COc1ccc(CNC(=O)C(OC(C)=O)c2ccccn2)cc1 (centres undefined)	none
COc1ccc(S(=O)(=O)Nc2ccc(S(=O)(=O)N3CCOCC3)cc2)cc1C	CYP2C9 inhib 92.7, CYP2C19 inhib 76.2
CNC(=O)C1CC(=O)N(c2ccc(C)cc2)C1 (centres undefined)	none
CCC(CO)NC(=O)c1cccc(S(=O)(=O)N2c3ccccc3CC2C)c1 (centres undefined)	CYP2C19 inhib 73
CCOC(=O)C1CCN(c2ncnc3c2[nH]c2cccc(OC)c23)CC1	CYP2C9 inhib 51, CYP2C19 inhib 61
O=C(NCc1cccc(Cl)c1)c1ccco1	CYP2C19 inhib 57.2
COc1cc(Cl)cc(NC(=O)CCN2CCN(C)CC2)c1	none
CCC1c2ccc(C)n2CCN1C(=O)Nc1ccccc1C(=O)OC (centres undefined)	CYP2C9 inhib 59, CYP2C19 inhib 86
Cc1ccc(C)n1-c1cc(S(=O)(=O)N2CCOCC2)ccc1N1CCCC1	none
CCc1c(C(C)S(=O)(=O)c2ccc(C)cc2)[nH]c(=O)n1-c1ccc(OC(F)(F)F)cc1 (centres undefined)	none
O=C(CSc1nnnn1C1CC2CCC1C2)Nc1ccnc2ccccc12 (centres undefined)	none
CC(C)c1nnc(NC(=O)CCC(=O)NCc2ccco2)s1	none
OC(CN1CCN(c2ccccc2)CC1)c1ccc2c(c1)CCN2 (centres undefined)	none
CN(C(=O)c1cccc(C#N)c1)c1nnc(C2CCCO2)s1 (centres undefined)	none
COC(=O)c1ccc(NC(=S)Nc2ccccc2)cc1	CYP2C19 inhib 52
COc1cccc(NC(=O)CSCC(=O)Nc2ccccc2)c1	CYP2C9 inhib 77.8, CYP2C19 inhib 60.1
CCCC(=O)N1CCN(c2nc(CC(C)C)c3c(c2C#N)CCC3)CC1	CYP2C9 inhib 89, CYP2C19 inhib 89
O=C1c2ccccc2C(Nc2cccnc2)N1Cc1ccccc1 (centres undefined)	none
COc1ccc(OC)c(NC(=O)c2nnn(Cc3ccccc3C)c2N)c1	CYP2C9 act 2.1
Brc1ccc(-c2nnc(SCCC3OCCCO3)o2)cc1	none
O=c1sc2ccccc2n1COc1ccc(Cl)cc1	CYP2C9 inhib 94, CYP2C19 inhib 100
NC(=O)c1c(NC(=O)c2ccccc2)sc2c1CCc1ccccc1-2	none
CS(=O)(=O)N(CC(=O)Nc1ccc2c(c1)OCO2)Cc1ccc(Cl)cc1	CYP2C9 inhib 77.4, CYP2C19 inhib 84.4
O=C(O)c1ccccc1NCN1C(=O)C2CC=C(Cl)CC2C1=O (centres undefined)	none
Cc1cc2ccccc2c(=O)n1CC(=O)N1CCN(c2cccc(Cl)c2)CC1	none
CCOC(=O)c1ccccc1NS(=O)(=O)c1ccccc1F	CYP2C19 inhib 88.6, CYP2C9 act 2.9
O=C1COc2ccc(C(=O)COC(=O)CCc3ccc(S(=O)(=O)N4CCOCC4)cc3)cc2N1	none
COc1cc(NC(=O)c2cccs2)c(C(=O)OCC(=O)NC(C)c2ccccc2)cc1OC (centres undefined)	CYP2C9 inhib 90, CYP2C19 inhib 64
Nc1cc(N)nc(SCC(=O)N2CCc3ccccc32)n1	CYP2C9 act 2.5
CCOc1ccc(Nc2nc(NCCN3CCOCC3)nc(OC)n2)cc1	none
c1ccc(SCc2nc(-c3ccncc3)no2)cc1	CYP2C9 inhib 82.8, CYP2C19 inhib 95.5
Cc1cccc(OCC(=O)NNc2c3ccccc3nc3ccccc23)c1	CYP2C9 act 2
Cc1ccc(SCc2nc(-c3ccccn3)no2)cc1	CYP2C9 inhib 51.7, CYP2C19 inhib 85.5
CCC(=O)c1ccccc1OCCSc1nc(C)cc(=O)[nH]1	CYP2C19 inhib 72.2
O=C(OCN1C(=O)c2ccccc2C1=O)c1ccco1	none
Cc1ccc(NC(=S)NC(NC(=O)C(C)(C)C)C(Cl)(Cl)Cl)c(C)c1 (centres undefined)	CYP2C9 inhib 90
CCOc1ccccc1N1C(=O)c2ccc(C(=O)Nc3cccnc3)cc2C1=O	CYP2C9 inhib 65.4, CYP2C19 inhib 56.6
CC(=O)C1=C(C)NC(SCC(N)=O)=C(C#N)C1c1cccs1 (centres undefined)	none
CCNC(=S)N/N=C/c1ccco1	none
COc1cc(NC(=O)c2ccco2)c(C(=O)OCC(=O)Nc2ncc(Cl)cc2Cl)cc1OC	none
CC(=O)NC1C(c2nc3ccccc3s2)=C(c2ccccc2)C(=O)N1c1ccc(C)cc1 (centres undefined)	none
O=C(CCCn1c(=S)[nH]c2ccccc2c1=O)N1CCN(c2cccc(Cl)c2)CC1	none
N#Cc1ccc(C(c2nnnn2C2CCCC2)N2CCC(Cc3ccccc3)CC2)cc1 (centres undefined)	CYP2C19 inhib 55.7
CCS(=O)(=O)c1ccc(O)c(N2C(=O)C3C4C=CC(C4)C3C2=O)c1 (centres undefined)	none
COc1cccc(-c2nn(C)c3sc(C(=O)Nc4ccc5c(c4)OCCO5)cc23)c1	none
COC(=O)c1cc(CSc2nc3ccccc3[nH]2)oc1C	CYP2C9 inhib 87, CYP2C19 inhib 98, PLAP act 2.3
O=C(Cc1ccccc1)N1CCCC(c2nc(-c3ccc(S(=O)(=O)N4CCCC4)cc3)no2)C1 (centres undefined)	CYP2C9 inhib 73.4
CNC(=S)Nc1ccc(Nc2ccccc2)cc1	none
CC1=CC(C)(C)N(C(=O)c2ccc(F)cc2)c2cc3c(cc21)OCO3	CYP2C9 inhib 96.7, CYP2C19 inhib 95.2
CN(c1cccc(NC(=O)Cc2ccccc2)c1)S(C)(=O)=O	none
CCOC(=O)C1CCCc2c1[nH]c1c(C(N)=O)cccc21 (centres undefined)	CYP2C9 inhib 53
CCOC(=O)CCNC(=O)CNC(=O)OCc1ccccc1	none
O=C(NN1C(=O)C2C3C=CC(C4CC34)C2C1=O)c1ccc(Cl)cc1Cl (centres undefined)	none
C=CCN1C(=O)N(/C=C/C)c2cccc3cccc1c23	none
CC(C)CCN1CC(C(=O)N2CCN(c3ccc(F)cc3)CC2)CC1=O (centres undefined)	none
COc1ccc(C(=O)C2CCN(S(=O)(=O)c3ccc4c(c3)OCCO4)CC2)cc1	CYP2C19 inhib 98.1
Cc1ccc(NC(=O)CSc2nnc(Cn3cnc4ccccc43)o2)c(C)c1	none (no result: CYP2C9 inhib, CYP2C19 inhib, CYP2C19 act, CYP2C9 act)
CN(C1CCCCC1)S(=O)(=O)c1ccc(-n2cnnn2)cc1	CYP2C19 inhib 99.7
Cc1ccn2cc(CCNS(=O)(=O)c3ccc4c(c3)OCCO4)nc2c1	CYP2C19 inhib 79.0
